Measurements: PubChem BioAssay (NCI)
The panel holds about 83,000 compounds, 20% with a hit somewhere; the sample as a whole holds those more often.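 Interpretation: 100, growth as untreated; towards 0, rising growth inhibition; 0, no net growth; 0 to -100, cell death. Compounds scoring below 10 were considered active.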 The source made the active and inactive calls.

Tested on: A498 renal
Test: NCI-60 one-dose screen, 48 h (100 = growth as untreated, 0 = no growth, -100 = all killed)
Details: 10 µM unless noted

Compound | growth
COC(=O)Cc1cc(COC(C)=O)ccc1C | 95.4% (inactive)
Cc1cc(=O)n(Nc2ccccc2)c(O)c1C#N | 115% (inactive)
CN(C)c1ccc(O)c2c1CC1CC3C(N(C)C)C(=O)C(C(N)=O)=C(O)C3(O)C(=O)C1=C2O (configuration not stated) | 26.2% (inactive)
C/C(=N\N=C(/C)c1cccc([N+](=O)[O-])c1)c1cccc([N+](=O)[O-])c1 | 97.9% (inactive)
CC(=O)c1ccc(C)cc1 | 94.5% (inactive)
O=C1Nc2ccccc2/C1=C\c1ccccc1O | 105% (inactive)
CCOC(=O)Nc1nccs1 | 99.9% (inactive)
CCNC(=O)Oc1ccc[nH]c1=O | 116% (inactive)
Cc1nc(C)c(C(=O)O)cc1C(=O)O | 89.3% (inactive)
CC(CO)(CO)C(=O)O | 85.3% (inactive)
CCOC(=O)CNC | 83.1% (inactive)
CC(c1ccccc1)N(C)C (configuration not stated) | 139% (inactive)
Nc1cccc2cccc(O)c12 | 97.9% (inactive)
CC(CCC#N)(CCC#N)C(=O)c1ccccc1 | 89.9% (inactive)
O=[N+]([O-])c1c(Cl)ncnc1Cl | 90% (inactive)
NS(=O)(=O)c1cc(=O)[nH]c(=O)[nH]1 | 190% (inactive)
COc1ccc2c(Cl)cc(NC(=O)Nc3c(C)cccc3C)nc2c1 | 36.1% (inactive)
CC(=O)c1cccc(O)c1 | 38.3% (inactive)
Cc1nc(O)cc(=O)[nH]1 | 96.2% (inactive)
Cc1ccc(C)c2c1CCC2=O | 56.8% (inactive)
O=C(OC1CCCC1)c1ccccc1Cl | 86.6% (inactive)
CC(C)c1ccc(C(=O)OCCCl)cc1 | 92.7% (inactive)
